# Reference: PubChem BioAssay AID2675 (National Center for Advancing Translational Sciences (NCATS), 2010)
# About 100 (0.036%) of roughly 280,000 compounds were called active. Roughly 11% stayed inconclusive and do not appear here. Calls follow the shape of the dose curve; as a rule, active = well fitted inhibition curve with a large enough effect in the signal ratio, with a control signal flat (not every such curve was filed as active); inconclusive = small, poorly fitted or top-dose-only effect, or effect the other way, or a change in a side signal; inactive = no such curve, though single readings can be large or run the other way; the % refers to the signal ratio. Shown is part of a subset that was picked to be rich in actives.
# Target: Muscleblind-like protein 1 (Homo sapiens) (UniProt Q9NR56)
# Assay: qHTS Assay for Inhibitors of MBNL1-poly(CUG) RNA binding
# Conditions: TR-FRET MBNL1-His/biotin-(CUG)12 binding, 665/545 ratio; series mostly up to 57.5 µM
# Text: NIH Chemical Genomics Center [NCGC] NIH Molecular Libraries Probe Production Centers Network [MLPCN] MLPCN Grant: R03 MH087421-01 Assay Submitter (PI): Charles Thornton NCGC Assay Overview: Expanded CTG repeats in the 3' untranslated region of the DM protein kinase (DMPK) gene causes type I myotonic dystrophy (DM1). DM1 is a multi-systemic disease with a prevalence of 1/7000. Clinical features include myotonia, progressive muscle weakness and wasting, cardiac arrhythmia, insulin resistance, hypersomnolence, cataracts, and other symptoms. The pathogenic effect of expanded CTG repeats stems from deleterious effects of the mutant transcript. CUGexp mRNA accumulates in nuclear foci and sequesters proteins of the muscleblind family, of which MBNL1 is the most common family member in skeletal muscles. The binding interaction between MBNL1 and CUGexp tracts leads to deregulation of alternative splicing and is therefore a key molecular step in the pathogenesis of DM1. To target this binding interaction, we optimized a protein-RNA binding assay in 1536-well format for identification of small molecule inhibitors of biotinylated (CUG)12 and his-tagged MBNL1 binding. Protein-RNA complex of MBNL1-His and Biotin-(CUG)12 captures the detection reagents terbium-labeled anti-His antibody and streptavidin conjugated XL665. This brings the terbium label within close proximity to XL665 to allow time-resolved fluorescence resonance energy transfer (TR-FRET). Inhibitors of MBNL1-(CUG)12 binding will disrupt TR-FRET.
# NCGC Assay Protocol Summary: This is a TR-FRET binding assay with MBNL1-His and Biotin-(CUG)12 RNA. The assay uses a ratiometric measurement. In the presence of MBNL1-(CUG)12 complex, the excitation energy is transferred to the XL665 acceptor label, causing emission at 665nm, while the 545nm donor signal […]. Data were normalized to the controls for basal activity (buffer only) and 100% activity (with MBNL1-(CUG)12). […] The final titration was 92 nM to 58 uM. (3) Add 1 ul of terbium labeled anti-His antibody (0.055 ng/ul final concentration) (4) Add 1 ul of streptavidin-XL665 (5 nM final concentration) (5) Incubate 60 min at room temperature (6) Detect the assay plate in a EnVision plate reader (PerkinElmer) with Ex=340 nm, Em1=665 nm and Em2=545 nm. Keywords: mytonic dystrophy type I, DM1, muscleblind like 1, MBNL1, CUG expansion, protein-RNA binding inhibitor, high throughput screening, MLSMR, MLSCN, NIH Roadmap, qHTS and NCGC
# % is scaled to controls: 0 for no effect and ±100 for the full control effect.
# Chain of Muscleblind-like protein 1 (Homo sapiens) (Q9NR56 whole entry, looked up): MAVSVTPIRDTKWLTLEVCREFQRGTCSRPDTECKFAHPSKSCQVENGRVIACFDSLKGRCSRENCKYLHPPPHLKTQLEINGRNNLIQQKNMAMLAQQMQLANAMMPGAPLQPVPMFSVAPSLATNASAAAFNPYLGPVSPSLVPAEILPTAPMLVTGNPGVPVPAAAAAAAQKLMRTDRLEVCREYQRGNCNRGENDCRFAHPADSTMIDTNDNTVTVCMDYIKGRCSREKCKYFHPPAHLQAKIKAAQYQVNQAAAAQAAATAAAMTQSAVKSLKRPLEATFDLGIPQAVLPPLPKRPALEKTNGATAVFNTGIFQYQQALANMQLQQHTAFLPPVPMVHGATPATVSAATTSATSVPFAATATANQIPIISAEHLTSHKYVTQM
row,SMILES,"activity change, negative = inhibition"
1,COc1ccccc1CCNS(=O)(=O)c1cn(C)nc1C,inactive
2,Cc1cc2c(c(=O)n1Cc1ccccc1)C1O[C@](CCCCN3C(=O)c4ccccc4C3=O)(Cc3ccccc31)O2,41.3% [at 11.5 µM] (inactive)
3,CC(C)CN(Cc1c(O)ccc2c(=O)c(-c3ccccc3)coc12)CC(C)C,inactive
4,Cc1cc(CN(C)C(=O)c2cc(COc3ccc(C)c(C)c3)on2)n[nH]1,inactive
5,Cc1cc(=O)oc2c3c(cc(OCC(=O)NCc4ccccn4)c12)OC(C)(C)CC3,inactive
6,COc1ccc2c3c(c(=O)oc2c1)C1O[C@](CCCCN2C(=O)c4ccccc4C2=O)(Cc2c1ccc1ccccc21)O3,-13% [at 11.5 µM] (inactive)
7,CCOC(=O)N1CCN(Cc2nc3cc(NC(=O)CC)ccc3n2CC)CC1,inactive
8,CSc1ccccc1OCc1cc(C(=O)N(C)CCc2c(C)n[nH]c2C)no1,inactive
9,O=C(NCc1ccccc1)c1onc(CSc2nc3ccccc3[nH]2)c1C(=O)NCc1ccccc1,inactive
10,O=C(c1ccccc1)N1CCC(CC2CC(c3ccc(Cl)cc3)=NO2)(C(=O)NCC2CCCCC2)CC1 (stereo unspecified),inactive
11,COc1ccc(COC(=O)c2ccc(Cl)c(S(=O)(=O)N3CCOCC3)c2)cc1F,inactive
12,CC(C)C[C@@H](COc1ccccc1)N1CCN(CC(C)C)CCC1=O,inactive
13,Cc1ccc(-c2ccc(=O)n(Cc3ccc(F)cc3Cl)n2)cc1,inactive
14,CC(=O)c1cc2c(cc1NC(=O)Cn1nc(-c3ccc(F)cc3)ccc1=O)OCO2,inactive
15,O=C(c1ccccc1F)N(Cc1ccccc1)Cc1ccccc1,inactive
16,CCOc1ccc(NC(=O)C2CCN(C(=O)N3CCOc4ccccc43)CC2)cc1,inactive
17,Cc1cc2oc(=O)cc(CN(C)Cc3ccc(OC(F)F)cc3)c2cc1Cl,inactive
18,COc1ccc(Oc2cn[nH]c2-c2ccc(OC)cc2O)cc1,inactive
19,CC(C)(C)c1ccc(C(=O)N2CCN(CCNC(=O)C(=O)Nc3ccc(F)cc3)CC2)cc1,inactive
20,CN(Cc1ccccc1)C(=O)c1ccc(COc2ccccc2)cc1,inactive
21,COc1ccc(-c2nn(-c3ccccc3)cc2/C=C2/SC(=S)N(CCCC(=O)O)C2=O)c(C)c1,inactive
22,Cc1nc2nc(SCC(=O)Nc3cccc(F)c3)[nH]c2cc1Br,inactive
23,Cc1[nH]c(C)c(S(=O)(=O)N2CCN(c3cccc(C(F)(F)F)c3)CC2)c1C(=O)N1CCCC1,inactive
24,COc1ccc(NC(=O)c2cccc3c2C(=O)N(CC2CCCO2)C3)cc1OC (stereo unspecified),inactive
25,Cc1ccccc1N1CCN(S(=O)(=O)c2ccc3ccccc3c2)CC1,inactive
26,CC1C(=O)Nc2ccc(S(=O)(=O)N3CCN(c4ccccc4F)CC3)cc2NC1=O (stereo unspecified),inactive

row,SMILES,"activity change, negative = inhibition"
1,CC(C)c1ccc(NC(=O)C2CCCN(S(=O)(=O)c3cccnc3)C2)cc1 (stereo unspecified),inactive
2,Cc1cnc(C)c(N2CCN(C(=O)C3CCC(=O)N(CCc4cccc(F)c4)C3)CC2)n1 (stereo unspecified),inactive
3,Cc1ccc(-n2nc3c(=O)n(C(C)C(=O)NCc4ccc5c(c4)OCO5)nc(C)c3c2C)cc1 (stereo unspecified),inactive
4,Cc1ccc(Cn2c(=N)c(S(=O)(=O)c3ccc(C)cc3)cc3c(=O)n4ccccc4nc32)cc1,inactive
5,COc1ccccc1NC(=O)C1CCN(C(=O)c2ccc(C(C)(C)C)cc2)CC1,inactive
6,CC(=O)c1cccc(NC(=O)CN2C(=O)c3cccnc3Oc3ccc(Cl)cc32)c1,inactive
7,CCn1cc(CN2CCN(CC(C)(C)C)C(CCO)C2)c2ccccc21 (stereo unspecified),inactive
8,COc1cccc(C2CC(c3cccs3)=NN2C(=O)CSC2=NCCS2)c1OC (stereo unspecified),inactive
9,FC(F)(F)c1nnc2c3ccccc3c(Cl)nn12,inactive
10,Cc1ccc(OCC(=O)NC(C)c2ccccc2)cc1C (stereo unspecified),inactive
11,Cc1sc2ncn(CC(=O)NCCCC(=O)N3CCN(c4ccccc4F)CC3)c(=O)c2c1C,inactive
12,N#Cc1ccccc1S(=O)(=O)N1CCN(C(=O)c2cc(-c3ccccc3)nn2-c2ccccc2)CC1,inactive
13,COc1ccc(OC)c(CCNC(=O)c2nn(C)c3c2CS(=O)(=O)c2ccccc2-3)c1,inactive
14,COc1cc(C(=O)NCc2cc3cc(Cl)ccc3n2C)cc(OC)c1OC,inactive
15,CCCCC(C(=O)NC(C)(C)C)N(Cc1ccccc1)C(=O)c1snc(C(N)=O)c1N (stereo unspecified),inactive
16,COc1ccc2[nH]c(=O)c(CN(Cc3cccnc3)S(=O)(=O)c3ccccc3F)cc2c1,inactive
17,COc1ccc(C(=O)NC2CCN(C(=O)Nc3ccc(F)cc3)CC2)cc1,inactive
18,Cc1ccc(C)c(NC(=O)c2cc(-c3cc(C)cc(C)c3O)n[nH]2)c1,inactive
19,C=CCc1cccc(/C=N/NC(=O)COc2ccc(-n3cnnn3)cc2)c1O,inactive
20,Cc1ccc(S(=O)(=O)N2CCN=C2SCc2c(F)cccc2Cl)cc1,inactive
21,CC1CCCN(CCCNC(=O)CN2C(=O)COc3ccc(S(=O)(=O)N4CCOCC4)cc32)C1 (stereo unspecified),inactive
22,CC(=O)N1CCC(C(=O)OCc2ccc(Cl)cc2)(c2ccccc2)CC1,inactive
23,COc1cccc(OCC(O)CNC(=O)c2oc3c(C)c(C)ccc3c2C)c1 (stereo unspecified),inactive
24,COc1ccc(C)cc1Nc1n[n+](-c2ccccc2)c(-c2cccc(Cl)c2Cl)s1,inactive
25,CCc1ccccc1N(CC(=O)NCC1CCCO1)C(=O)CCC(=O)Nc1nccs1 (stereo unspecified),inactive
26,COc1ccc(OC)c(NC(=O)CN(C)CCOc2ccc(Br)cc2)c1,inactive

row,SMILES,"activity change, negative = inhibition"
1,C=CCSc1nnc(N2C(=O)C(O)=C(C(=O)c3ccco3)C2c2ccc(F)cc2)s1 (stereo unspecified),inactive
2,CCN(CC(=O)Nc1ccc(C)c(S(=O)(=O)N(C)C)c1)Cc1ccccc1,inactive
3,CCCCc1nc2cc(C(=O)N3CCCCC3CCO)ccc2o1 (stereo unspecified),inactive
4,Cc1ccc(-c2csc(NC3OC(=O)c4ccccc43)n2)cc1 (stereo unspecified),inactive
5,COc1cccc(CNS(=O)(=O)c2ccc3c(c2)CC(C)N3C(C)=O)c1 (stereo unspecified),inactive
6,O=C(c1ccco1)N1CCN(Cc2cccc(C(F)(F)F)c2)CC1,inactive
7,CS(=O)(=O)N(CC(=O)N1CCOCC1)c1cccc(Cl)c1Cl,inactive
8,Cc1cccc(C(=O)N2CCCC(Nc3ccc(C(C)C)cc3)C2)n1 (stereo unspecified),inactive
9,CCCC[C@]12Cc3cc(OC)c(OC)cc3C(O1)C1=C(CC3(CCCCC3)OC1=O)O2,-1.93% [at 11.5 µM] (inactive)
10,CSc1ccc(S(=O)(=O)N2CCC(C(=O)NCCc3ccccc3)CC2)cc1,inactive
11,COc1cccc(CNC(=O)Cn2c(=O)oc3cc(S(=O)(=O)N4CCCCC4)ccc32)c1,inactive
12,CCNC(=O)N1CCCC(C(=O)c2ccc(-c3ccccc3)cc2)C1 (stereo unspecified),inactive
13,O=C(O)c1ccc2c(=O)n3c(nc2c1)/C(=C/c1ccc(OC(F)F)cc1OC(F)F)CC3,inactive
14,COc1ccc(NC(=O)c2sc3nc(C)nc(N4CCN(c5ccccn5)CC4)c3c2C)c(OC)c1,inactive
15,CCOC(=O)N1CCC(N2Cc3cccc(C(=O)Nc4c(C)cccc4CC)c3C2=O)CC1,inactive
16,O=C(C1CCCN(S(=O)(=O)c2ccccc2)C1)N1CCN(c2ccc(F)cc2)CC1 (stereo unspecified),inactive
17,Cc1ccc2nc(SCC(=O)NC3CCCC3)[nH]c2c1,inactive
18,Cc1ccc(CS(=O)Cc2ccc(C(=O)N3CCOCC3)o2)cc1 (stereo unspecified),inactive
19,COc1ccc(CNS(=O)(=O)c2ccc(NC(=O)N3CCCCC3)cc2)cc1,inactive
20,CCOC(=O)C1(CCOc2ccccc2)CCN(Cc2cc(OC)cc(OC)c2)CC1,inactive
21,Cc1cc(=O)n2[nH]c(-c3cccc(Cl)c3)cc2n1,inactive
22,COc1cc(C(=O)NCC2(c3ccccc3)CCCC2)ccc1OC(C)C,inactive
23,C=CCSc1nc2c(c(=O)[nH]c(=O)n2C)n1Cc1ccccc1,inactive
24,O=C(Nc1ccc(F)cc1)c1ccc(S(=O)(=O)NCc2cccnc2)cc1,inactive
25,COc1cc(CCC(=O)N2CCN(c3ccccc3Cl)CC2)cc(OC)c1OC,inactive
26,CNC(=O)c1sc(Nc2ccc(OCc3ccccc3)cc2)nc1C,inactive

row,SMILES,"activity change, negative = inhibition"
1,COc1ccc2c(C)c(CCC(=O)NC3CC3)c(=O)oc2c1C,inactive
2,COC(=O)c1cc(S(=O)(=O)Nc2ccc(C)c(F)c2)c[nH]1,inactive
3,CCOc1c(OC)cccc1C(=O)NCC1(c2ccccc2)CCCC1,inactive
4,CCN1CCN(c2sc(S(C)(=O)=O)nc2S(=O)(=O)c2ccc(Cl)cc2)CC1,inactive
5,COc1ccc(-c2cc(C(=O)N3CCN(Cc4ccc5c(c4)OCO5)CC3)on2)cc1OC,inactive
6,CC(C)c1ccc(N(C(=O)c2ccco2)C(C(=O)NC2CCCC2)c2cccnc2)cc1 (stereo unspecified),inactive
7,CS(=O)(=O)Nc1cccc(C2=NN(C(=O)c3cccc(F)c3)C(c3cccs3)C2)c1 (stereo unspecified),inactive
8,CCC(C(=O)OC)n1cnc2scc(-c3ccc(C)cc3)c2c1=O (stereo unspecified),inactive
9,COc1cc(/C=C/C(=O)N2CCc3ccccc3C2)cc(OC)c1OC,inactive
10,CN(CC1CCCN(CCc2cccc(C(F)(F)F)c2)C1)C(=O)c1ccc2nc[nH]c2c1 (stereo unspecified),inactive
11,Cc1ccccc1NC(=S)NC(=O)Cc1ccc(Cl)cc1,inactive
12,OC(CNCCc1ccc(Cl)cc1Cl)COc1ccccc1 (stereo unspecified),inactive
13,O=C(Nc1ccc(S(=O)(=O)N2CCCCCC2)cc1)c1c(F)cccc1F,inactive
14,CN(C)C(=O)CCC(=O)N1CCCCC1C(=O)Nc1ccc(Oc2ccccc2F)cc1 (stereo unspecified),inactive
15,CCc1ccc(OCC(=O)NCC(c2ccc(Cl)cc2)N2CCCCC2)cc1 (stereo unspecified),inactive
16,COc1ccc(-c2nc3ccccc3c(=O)n2CCc2ccc(O)cc2)cc1,inactive
17,Cc1c(C(=O)NCC(c2ccco2)N2CCCC2)oc2ccc(Cl)cc12 (stereo unspecified),inactive
18,O=C1CCN(Cc2ccccc2)CCN1[C@H](CSc1ccccc1)c1ccccc1,inactive
19,CCOc1ccc(N(CC(=O)NCCc2ccc(F)cc2)S(=O)(=O)c2ccccc2)cc1,inactive
20,CCn1c(=S)sc2c(=O)n(CC(=O)Nc3cccc(Br)c3)c(C)nc21,inactive
21,CCCCC(=O)Nc1ccccc1N1CCN(c2ccc(F)cc2)CC1,inactive
22,CN(C(=O)CN1C(=O)/C(=C/c2ccc(Cl)cc2)SC1=S)C1CCS(=O)(=O)C1 (stereo unspecified),inactive
23,COc1cnc(-c2ccccn2)nc1Oc1ccc(C(C)(C)C)cc1,inactive
